From PubChem BioAssay AID1224921 (Broad Institute, 2016)
Among all 1,400 compounds or so, about 350 (25%) were called active. About 2% were inconclusive and are not listed. The rule behind the calls is not given here. Only a sample is shown. Potency and affinity values are given separately.

Test: inhibitors of Clostridioides difficile proliferation – 4-point retest, confirmation (AID 1224921);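 note: plate controls were DMSO wells for no effect and levofloxacin 16 µg/mL wells for full effect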
Conditions: Clostridioides difficile clinical isolate growth, OD600, 24 h, active compounds read low; at 30 µM unless noted

Max activity, inactive:
COc1ccccc1C#Cc1ccc([C@H]2[C@@H](CO)N(C(=O)C3CC3)[C@H]2C#N)cc1 12.6%
COc1ccccc1C#Cc1ccc([C@H]2[C@@H](C#N)N(C(=O)C3CCC3)[C@H]2CO)cc1 29.5% [at 8 µM]
N#C[C@H]1[C@@H](c2ccc(C#Cc3ccccc3F)cc2)[C@@H](CO)N1C(=O)C1CCC1 -4.04%
COc1ccccc1C#Cc1ccc([C@@H]2[C@@H](CO)N(C(=O)C3CCCCC3)[C@H]2C#N)cc1 12.6% [at 1.95 µM]
N#C[C@@H]1[C@@H](c2ccc(C#Cc3cccc(F)c3)cc2)[C@H](CO)N1C(=O)C1CCC1 24.5% [at 0.5 µM]
COc1cccc(C#Cc2ccc([C@H]3[C@@H](CO)N(C(=O)C4CCC4)[C@H]3C#N)cc2)c1 29% [at 8 µM]
COc1ccccc1C#Cc1ccc([C@@H]2[C@@H](C#N)N(C(=O)C3CCCCC3)[C@H]2CO)cc1 30.9%
COc1cccc(C#Cc2ccc([C@@H]3[C@@H](C#N)N(C(=O)C4CCCCC4)[C@H]3CO)cc2)c1 32.5%
C[C@H](C(=O)N(C)C[C@@H]1OCc2ccccc2-c2ccccc2C(=O)N([C@H](C)CO)C[C@H]1C)c1ccccc1 -11.2% [at 1.95 µM]
CCCC(=O)Nc1ccc2c(c1)C(=O)N(C)C[C@@H](OC)[C@H](C)CN(Cc1ccccc1)[C@@H](C)CO2 26.7%
O=C(C[C@H]1CC[C@H](NC(=O)C2CCOCC2)[C@@H](CO)O1)Nc1nccs1 -4.31% [at 1.95 µM]
C[C@H]1CN([C@@H](C)CO)S(=O)(=O)c2ccc(C#Cc3ccc(F)cc3)cc2O[C@@H]1CN(C)S(C)(=O)=O -17.5% [at 1.95 µM]
CCCC#Cc1ccc2c(c1)O[C@H](CN(C)Cc1ccncc1)[C@H](C)CN([C@@H](C)CO)S2(=O)=O -13.4% [at 8 µM]
CCCC(=O)Nc1ccc2c(c1)OC[C@@H](C)N(C(=O)c1ccccc1F)C[C@@H](C)[C@H](OC)CN(C)C2=O -11% [at 1.95 µM]
CO[C@@H]1CN(C)C(=O)c2cc(NC(=O)c3cccc(F)c3)ccc2OC[C@@H](C)N(C(C)=O)C[C@@H]1C 7.72%
C[C@@H]1CN([C@H](C)CO)C(=O)c2ccccc2-c2ccccc2CO[C@H]1CN(C)S(=O)(=O)c1ccc(Cl)cc1 34.1%
CCCN1C[C@H](C)[C@H](OC)CN(C)C(=O)c2cc(NC(=O)Nc3cccc(OC)c3)ccc2OC[C@@H]1C 17.5% [at 35 µM]
C[C@@H]1CN([C@@H](C)CO)C(=O)c2cc(NC(=O)Nc3ccc(C(F)(F)F)cc3)ccc2O[C@@H]1CN(C)Cc1ccc(Oc2ccccc2)cc1 30.2%
C[C@@H]1CN([C@@H](C)CO)C(=O)c2cccc(NS(C)(=O)=O)c2O[C@@H]1CN(C)Cc1ccccc1 -11.2% [at 8 µM]
C[C@@H]1CN([C@@H](C)CO)C(=O)c2cccc(NS(C)(=O)=O)c2O[C@H]1CN(C)Cc1ccccc1 16.6%
C[C@H]1CN([C@@H](C)CO)C(=O)c2cccc(NS(=O)(=O)c3ccccc3)c2O[C@H]1CN(C)Cc1ccc(Cl)c(Cl)c1 33.4%
C[C@H](CO)N1C[C@H](C)[C@H](CN(C)Cc2ccccc2)Oc2c(NS(C)(=O)=O)cccc2C1=O 24.8%
O=C(C[C@H]1C=C[C@H](NC(=O)c2ccncc2)[C@@H](CO)O1)Nc1ccc(-c2ccccc2)cc1 -5.7% [at 0.5 µM]
COc1ccc(COC[C@@]23Oc4ccccc4[C@@H](NC(=S)N2C)[C@H]3CO[Si](C)(C)C(C)(C)C)cc1 23.7%
O=C(C[C@H]1C[C@H]2c3cc(NC(=O)Nc4ccccc4)ccc3O[C@H]2[C@@H](CO)O1)NC1CCCC1 -20.3% [at 1.95 µM]
C[C@H]1CN([C@@H](C)CO)S(=O)(=O)c2ccc(C3=CCCCC3)cc2O[C@@H]1CN(C)Cc1cccnc1 31.2%
COc1cccc(NC(=O)N(C)C[C@H]2Oc3cc(C#CC4(O)CCCC4)ccc3S(=O)(=O)N([C@@H](C)CO)C[C@H]2C)c1 -5.35% [at 0.5 µM]
CO[C@H]1CN(C)C(=O)c2ccc(NC(=O)c3ccccc3F)cc2OC[C@@H](C)N(CC2CC2)C[C@@H]1C -8.61% [at 0.5 µM]
COc1ccc(CN(C)C[C@@H]2OCCCC[C@H](C)Oc3ccc(NC(=O)Nc4cccc5ccccc45)cc3C(=O)N([C@@H](C)CO)C[C@H]2C)cc1 25.5%
COc1ccc(CN(C)C[C@@H]2OCCCC[C@@H](C)Oc3ccc(NC(=O)Nc4cccc5ccccc45)cc3C(=O)N([C@@H](C)CO)C[C@H]2C)cc1 29.5% [at 8 µM]
COc1ccc(CN(C)C[C@@H]2OCCCC[C@@H](C)Oc3ccc(NC(=O)Nc4cccc5ccccc45)cc3C(=O)N([C@H](C)CO)C[C@H]2C)cc1 17.7% [at 1.95 µM]
C[C@@H]1CN([C@@H](C)CO)C(=O)c2cc(NC(=O)Nc3cccc4ccccc34)ccc2O[C@@H](C)CCCCO[C@H]1CN(C)Cc1ccccc1 42%
CC(C)(C)[S@@](=O)N1Cc2cc(C(=O)NCc3ccc4c(c3)OCO4)nc(-c3cccc(-c4cccnc4)c3)c2[C@H]1CCO 31.3% [at 35 µM]
O=C(C[C@@H]1C=C[C@H](NC(=O)c2cccnc2)[C@H](CO)O1)NCc1ccc(Cl)c(Cl)c1 -13.7% [at 1.95 µM]
Cc1ccc(-c2ccc3c(c2)O[C@@H](CN(C)Cc2cccnc2)[C@H](C)CN([C@@H](C)CO)S3(=O)=O)cc1 41.8%
C[C@H](NC(=O)C[C@@H]1CC[C@@H]2[C@H](COC[C@@H](O)CN2C(=O)Nc2cc(Cl)cc(Cl)c2)O1)c1ccccc1 14% [at 1.95 µM]
C[C@H](NC(=O)C[C@@H]1CC[C@@H]2[C@H](COC[C@H](O)CN2C(=O)Nc2cc(Cl)cc(Cl)c2)O1)c1ccccc1 24.8% [at 8 µM]
